Only some compounds are listed: those with a hit (about 11% of all), similar ones and a draw of the others.
L3MBTL1 inh = L3MBTL1 (human) inhibition; Q9Y468; AlphaScreen L3MBTL1–H3K9me1 peptide binding; Potency, µM (doses to about 57.1 µM), without a hit: at the highest dose activity, negative = inhibition, actives largely listed as inhibitors; 0.66% of 230,000 active; note: % is set by controls: 0 for no effect and ±100 for the full control effect; nearly all actives have a fitted effect of over 60% in size
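AlphaScreen assay: L3MBTL1 (50 nM final) was preincubated 30 min at room temperature with biotinylated H3(1-15)K9me1 peptide (75 nM final), then 30 min with library compounds; streptavidin donor and nickel chelate acceptor beads (10 ug/mL final) added, 30 min dark.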
G9a block = inhibitors of human histone lysine methyltransferase G9a; Q96KQ7; G9a H3K9 monomethylation, AlphaScreen, 2 h; Potency, µM (titrated, usually from 102 µM), for inactives: at the highest dose activity, negative = inhibition, actives largely listed as inhibitors; 8.8% of 350,000 active; AID 504332; note: % is set by controls: 0 for no effect and ±100 for the full control effect; nearly all actives have a fitted effect of over 75% in size
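G9a (20 nM) preincubated 15 min RT with compounds, then 500 nM biotinylated H3K9 peptide and 20 uM SAM added; 2 h RT reaction. Monomethyl-H3K9 product detected by AlphaScreen with anti-H3K9me1 antibody, streptavidin donor and anti-rabbit IgG acceptor beads.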
JMJD2A Tudor inh = inhibitors of human JMJD2A Tudor domain; O75164; AlphaScreen JMJD2A-Tudor / H3K4me3 peptide binding; Potency, µM (highest dose often 114 µM), without a hit: at the highest dose activity change, negative = inhibition, most hits filed as inhibitors; 4.4% of 390,000 active; note: % is set by controls: 0 for no effect and ±100 for the full control effect; nearly all actives have a fitted effect of over 50% in size
BAZ2B inh = inhibitors of human BAZ2B bromodomain | AlphaScreen BAZ2B-H3K14Ac peptide displacement | AID 504333 | Q9UIF8 | 4.4% of 360,000 active | Potency, µM (highest dose often 114 µM), for inactives: at the highest dose activity change, negative = inhibition, hits mostly inhibitors; note: % is set by controls: 0 for no effect and ±100 for the full control effect; nearly all actives have a fitted effect of over 60% in size
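In this displacement format the biotinylated H3(5-23) peptide acetylated at Lys14 serves as ligand at 50 nM, with BAZ2B at 50 nM in PBS pH 7.4 containing 0.01% Tween-20. Donor and acceptor beads are 10 ug/mL final.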
HP1b chromo inh = blocks HP1-beta chromodomain binding to methylated histone tails; 0.56% of 390,000 active; AID 540317; Potency, µM (doses to about 114 µM), without a hit: at the highest dose activity change, negative = inhibition, most hits filed as inhibitors; AlphaScreen HP1-beta / biotin-H3K9me3 peptide binding; note: nearly all actives have a fitted effect of over 70% in size
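AlphaScreen: HP1-beta (50 nM) preformed 30 min with biotin-H3(1-18)K9me3 peptide (50 nM) in PBS pH 7.4, 0.01% Tween-20. Compound added for 30 min at RT, then streptavidin donor/nickel chelate acceptor beads (10 ug/mL) for 30 min.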
Numbers without * were called inactive; ? = inconclusive; nt = no result given; [ ] = remark or other dose. Calls come from the whole dose curve; as a rule, active = well fitted inhibition curve with a large enough effect; inconclusive = small, poorly fitted or top-dose-only effect; inactive = no such curve, though single readings can be large or run the other way. Potency is the fitted concentration of half-maximal effect.

SMILES	L3MBTL1 inh	G9a block	JMJD2A Tudor inh	BAZ2B inh	HP1b chromo inh
COc1ccc(N=Nc2ccc(CO)cc2)cc1	nt	nt	?	nt	-30%
CC1=C(C(=O)OCc2ccccc2)C(c2cccc(Br)c2)NC(=O)N1 (stereo unspecified)	4%[2.29 µM]	-10%[0.501 µM]	-5%	7%	26%
CCOc1ccc(OCC)c(NC(=O)C2CCN(S(=O)(=O)c3ccc(Br)s3)CC2)c1	nt	1%[59 µM]	2%	3%	30%
CC(=O)Nc1cccc(N=NN2CCOCC2)c1	3%	nt	6%[57.1 µM]	4%	32%
COCCN(C(=O)CSc1nnc(-c2ccccc2F)n1N)c1c(N)n(Cc2ccccc2)c(=O)[nH]c1=O	nt	nt	-3%	1%	18%
COc1ccc(C2CC(c3ccc4ccccc4c3)=NN2C(=O)CSc2ncccn2)cc1 (stereo unspecified)	-11%	40µM*	-22%	-1%	17%
Oc1ccc2ccccc2c1/C=N/Nc1ccccc1	?	7.1µM*	50µM*	-35%	-57%
Cc1c(C)n(CCC(=O)O)c2ccccc12	-16%	-28%	-13%	-35%	24%
COc1ccc(NC(=O)c2c(NCc3cccc(OC)c3)sc3c2CCCC3)cc1	nt	?	?	-35%	13%
Cc1ccc(NC(=O)Cc2ccc(NC(=O)N3CCCCc4ccccc43)cc2)cc1Cl	nt	18%[59 µM]	-15%	-3%	-15%
C(=N\N1CCN(C(c2ccccc2)c2ccccc2)CC1)/c1ccc2c(c1)OCO2	-7%	?	22µM*	?	?
CN1OC[C@@H]2CN(Cc3ccc(Cl)cc3)[C@H](c3cccc(Br)c3)C[C@@H]21	nt	nt	-11%	nt	14%
O=Cc1ccc(OC(=O)C2CC(=O)N(c3ccc(F)cc3)C2)cc1 (stereo unspecified)	nt	50µM*	-7%	4%	39%
COc1ccc(C2Nc3ccccc3C(=O)N2Cc2ccccc2)cc1COc1ccc([N+](=O)[O-])c(C)c1 (stereo unspecified)	nt	nt	-11%[57.1 µM]	nt	10%[57 µM]
COc1ccc(N2CCN(C(=O)CCc3ccc(S(=O)(=O)NCC(C)C)cc3)CC2)cc1	-17%	7.1µM*	-32%	-35%	-10%
CCOC(=O)c1ccc(-n2c(=S)sc3c(=O)[nH]c(C)nc32)cc1	-2%	1.8µM*	?	-4%	-39%
Cc1nc(C)c(C(=O)NNS(=O)(=O)c2ccc3ccccc3c2)s1	7%	?	25µM*	-17%	17%
CCOC(=O)c1c(C)[nH]c(N=Nc2cc(C(=O)O)cc(C(=O)O)c2)c1C	nt	-23%[59 µM]	-29%	?	-21%
CC(=O)OCC1=C(C(=O)O)N2C(=O)C(NC(=O)c3ccc(COc4cccc(Cl)c4Cl)o3)C2SC1 (stereo unspecified)	?	32µM*	?	50µM*	-4%
COc1cccc(N2C(=O)C3C(C2=O)C3(c2ccccc2)c2ccccc2)c1 (stereo unspecified)	-15%	3%	-13%	-15%	9%
CC1CCCCN1C(=O)CSc1nnc(-c2ccco2)n1C (stereo unspecified)	nt	-2%	1%	-3%	19%
CCOc1ccccc1NC(=O)N1c2ccccc2Sc2ccccc21	nt	13%[59 µM]	2%	4%	30%
O=C(CCl)Nc1c2c(nn1-c1ccccc1)CSC2	nt	6%[59 µM]	45µM*	-13%	-18%[57 µM]
Cc1ccccc1CSc1nnc2ccc(-c3ccncc3)nn12	nt	-11%	-5%[11.4 µM]	nt	58%
COc1ccc(C(=O)/C=C/c2ccc(N3CCCCC3)c([N+](=O)[O-])c2)cc1	?	10µM*	11µM*	4µM*	25µM*
SMILES	L3MBTL1 inh	G9a block	JMJD2A Tudor inh	BAZ2B inh	HP1b chromo inh
O=C(NNc1ccnc2cc(Cl)ccc12)C1CCCCC1	11%	6%	-10%	-15%	4%
O=C(COC(=O)C(Cc1ccccc1)NC(=O)c1cccs1)NCc1ccccc1 (stereo unspecified)	0%	-5%[12.7 µM]	2%	-2%	34%
CCOc1ccc(NC(=O)CC2CC(C)(C)OC2=O)cc1 (stereo unspecified)	7%	-3%[59 µM]	-2%[11.4 µM]	-1%	-15%
CCOC(=O)Nc1nc(-c2ccccc2)c(C(=O)c2ccccc2)s1	nt	0%	-12%	2%	19%
Nc1ccc(NC(=O)c2cc(Cl)ccc2O)c(Cl)c1	nt	nt	-23%	nt	13%
CCC(=O)Nc1ccccc1-c1nc2ccccc2n(CC(=O)c2ccc(C)cc2)c1=O	nt	?	6%	6%	37%
Nc1nc(SCC(=O)c2ccc(Oc3ccccc3)cc2)n[nH]1	-4%	?	35µM*	-1%	?
CCCn1c(S(=O)(=O)O)nc2ccccc21	nt	50µM*	-15%	-15%	18%
O=C(CN1C(=O)c2cccnc2Oc2ccc(Cl)cc21)NCCCN1CCCCC1	nt	-2%[59 µM]	-9%	-2%	24%
O=C1/C(=C/c2cccc(Cl)c2)SC(=S)N1CCC(=O)N1CCCCC1CCO (stereo unspecified)	nt	nt	-11%	28µM*	22%
Cc1noc(C)c1-c1ccc2ncnc(NCc3cc(F)cc(F)c3)c2c1	nt	nt	-22%	nt	nt
CCOc1cc(C2C(C(=O)OC)=C(C)NC3=C2C(=O)c2ccccc23)c(Br)cc1O (stereo unspecified)	nt	16µM*	35µM*	22µM*	?
COCCn1c(C)cc(C(=O)CSc2cc(C)c3ccc(OC)cc3n2)c1C	-10%	71µM*	?	-37%	-9%
CSc1nc2nc3c(cc2c(=O)n1-c1ccccc1C)CCCC3	-6%	7.1µM*	1%	-16%	34%
O=C(C1CCC(CNS(=O)(=O)c2cccc3nsnc23)CC1)N1CC=C(c2ccccc2)CC1 (stereo unspecified)	nt	89µM*	-28%	17%	16%
O=S(=O)(Nc1ccc2nc(N3CCOCC3)sc2c1)c1ccc(Cl)cc1	3%	10µM*	-21%	-1%	33%
Cc1nc(SCCC(C)C)c([N+](=O)[O-])[nH]1	nt	28µM*	-19%	0%	41%
N#Cc1c(NC(=O)c2cc([N+](=O)[O-])ccc2N2CCOCC2)sc2c1CCCC2	-11%	?	?	56µM*	-23%
Cc1cc(C)nc(SCC(=O)NC2CCCC2)n1	9%	3%	1%	-2%	15%
Fc1ccccc1-n1[nH]nnc1=S	nt	7.9µM*	?	?	?
C#CCOCCOCCOCCNc1nc(N2CCN(C(=O)[C@H](CCC(=O)O)n3cc([C@@H](N)CCCCN)nn3)CC2)nc(N2CCN(C(=O)[C@H](CCC(=O)O)n3cc([C@@H](N)CCCCN)nn3)CC2)n1	?	nt	56µM*	nt	-9%
COc1cccc2c1C(=O)c1c(O)c3c(c(O)c1C2=O)C[C@@](O)(C(=O)CO)C[C@@H]3OC1C[C@@H](N)[C@H](O)[C@H](C)O1 (stereo partly specified)	nt	14µM*	nt	nt	nt
COCCCn1c(=O)c2ccccc2n2c(=S)[nH]nc12	nt	8.9µM*	10µM*	-11%	?
